This is part of a sample that, as a whole, favours compounds with a hit. Of some 83,000 tested, about 20% had one in any assay.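 Treatment: one concentration, 48 hours, 96-well format. Scoring: percent growth, with anything below 10 considered active.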 A number with no mark means an inactive call. The source made the active and inactive calls.

Among the test systems are T-47D breast; BT-549 breast; MDA-MB-435 melanoma; SW-620 colon; MCF7 breast; HCT-116 colon; HCC-2998 colon; KM12 colon.
Common to all, as to assay: NCI-60 one-dose screen, 48 h (100 = growth as untreated, 0 = no growth, -100 = all killed)
Settings in all cases: 10 µM unless noted

As for `CN1CCN(Cc2ccc(NC(=O)c3cncc(C#Cc4cnc5ccc(OCC6COC6)nn45)c3)cc2C(F)(F)F)CC1`, the growth in the assay on T-47D breast was -1.42% (active); in the assay with BT-549 breast, -71.5% (active); with MDA-MB-435 melanoma it was -92.3% (active); with SW-620 colon, -29.8% (active); in the assay on MCF7 breast it was -70.8% (active); in the assay with HCT-116 colon, -78.6% (active). Further, the growth was -77.4% (active) in the assay with HCC-2998 colon and -73.6% (active) with KM12 colon.

Take `CC(=O)N1N=C(c2cc3ccccc3oc2=O)CC1c1cn(-c2ccccc2)nc1-c1ccc(C)cc1` (stereo not given): the growth in the assay on T-47D breast is 96.4%; in the assay on BT-549 breast it was 117%; in the assay on MDA-MB-435 melanoma it was 102%; in the assay on SW-620 colon, 98.8%; with MCF7 breast it was 90.8%; with HCT-116 colon, 92.1%. In addition, the results for the growth in the assay with HCC-2998 colon and in the assay on KM12 colon were 106% and 98.6%, respectively.

Regarding `CN1CCN(c2ccc(Nc3nc(NCCCNS(=O)(=O)c4ccc(F)cc4)c4sccc4n3)cc2)CC1`, the growth in the assay on T-47D breast is 29.8%; in the assay on BT-549 breast, 65.9%; with MDA-MB-435 melanoma, 47.3%; in the assay with SW-620 colon it was 70.1%; in the assay with MCF7 breast it was 31.2%; with HCT-116 colon, 20.8%. Besides, the growth is 74.3% in the assay on HCC-2998 colon and 65.3% with KM12 colon.

As for `Cc1ccc2c(n1)C(=O)C(Cl)=C(Nc1ccc(C(F)(F)F)cc1)C2=O`, the growth with T-47D breast is -25.5% (active); with BT-549 breast, 130%; with MDA-MB-435 melanoma, 95.8%; in the assay on SW-620 colon, -10.5% (active); with MCF7 breast it was -56.1% (active); in the assay on HCT-116 colon it was 1.42% (active). The growth is 97.9% with HCC-2998 colon and 98.2% in the assay with KM12 colon.

As to `C/C(=C(\c1ccc(O)cc1)c1ccc(OCCN2CCCCCC2)cc1)c1ccc(Cl)cc1`, the growth in the assay with T-47D breast is -71.9% (active); in the assay with BT-549 breast it was -71.8% (active); in the assay on MDA-MB-435 melanoma, -73.9% (active); in the assay with SW-620 colon it was -2.89% (active); with MCF7 breast, -81.1% (active); in the assay on HCT-116 colon, -31.7% (active). The growth in the assay on HCC-2998 colon is -88.2% (active); in the assay on KM12 colon it was -96.1% (active).

With `COc1cc(-c2nc(-c3ccccc3)[nH]c2-c2ccnc(NCCCNS(=O)(=O)c3cccc(F)c3)n2)ccc1F`, the growth was 66.5% in the assay on T-47D breast; 128% in the assay with BT-549 breast; 82% with MDA-MB-435 melanoma; 106% with SW-620 colon; 83.1% with MCF7 breast; 75.1% in the assay on HCT-116 colon. Also, the growth in the assay with HCC-2998 colon is 142%; in the assay on KM12 colon, 85.8%.

With `O=C1C(SCc2ccccc2)=C(Cl)CN1c1ccc(Cl)cc1`, the growth with T-47D breast was 50.4%; in the assay with BT-549 breast it was 109%; in the assay with MDA-MB-435 melanoma it was 100%; in the assay on SW-620 colon it was 101%; with MCF7 breast, 25.7%; in the assay on HCT-116 colon, 89.7%. Further, the results for the growth in the assay on HCC-2998 colon and in the assay with KM12 colon were 95.9% and 99.1%, respectively.

For `O=C(/C=C/c1cc(Cl)ccc1Cl)Nc1ncc(Cc2ccc(Cl)cc2)s1`, the growth was 63.8% in the assay on T-47D breast; -46.5% (active) with BT-549 breast; -37% (active) in the assay on MDA-MB-435 melanoma; 20.8% in the assay with SW-620 colon; 16.2% in the assay with MCF7 breast; 2.67% (active) with HCT-116 colon. Besides, the growth is 13.3% in the assay with HCC-2998 colon and 13.1% with KM12 colon.

For the compound `CCCCCCOC(=O)c1cc(-c2ccc(F)cc2)nc2ccccc12`, the growth is 88.8% in the assay with T-47D breast; 103% in the assay on BT-549 breast; 99.9% in the assay on MDA-MB-435 melanoma; 93.5% with SW-620 colon; 91.5% in the assay on MCF7 breast; 93.3% with HCT-116 colon. Moreover, the results for the growth with HCC-2998 colon and in the assay on KM12 colon were 106% and 96.1%, respectively.

As for `O=C1[C@@H]2Cc3c([nH]c4ccccc34)[C@@H](c3ccc(Cl)cc3)N2C(=O)CN1C1CCN(Cc2ccccc2)CC1`, the growth is 81.7% with T-47D breast; 77.6% in the assay on BT-549 breast; 64.2% with MDA-MB-435 melanoma; 65.9% in the assay with SW-620 colon; 19% in the assay with MCF7 breast; 9.43% (active) in the assay with HCT-116 colon. Further, the growth with HCC-2998 colon was 43.9%; in the assay with KM12 colon it was 50.4%.

As to `COc1ccc(C(C)=C(c2ccc(OCCN3CCCCCC3)cc2)c2ccc(OCCN3CCCCCC3)cc2)cc1`, the growth in the assay on T-47D breast is -32.2% (active); in the assay with BT-549 breast it was 13.2%; in the assay with MDA-MB-435 melanoma it was -83.7% (active); in the assay with SW-620 colon it was -50.4% (active); with MCF7 breast, -72.4% (active); with HCT-116 colon, -93% (active). Also, the growth in the assay with HCC-2998 colon is -79.3% (active); with KM12 colon it was -24.8% (active).

In the case of `NCCNC(=O)c1cccc(COc2ccccc2NC(=O)c2cc(Br)c(Br)[nH]2)c1`, the growth in the assay with T-47D breast was 75.9%; with BT-549 breast, 130%; in the assay on MDA-MB-435 melanoma, 96.2%; in the assay with SW-620 colon, 35.1%; in the assay on MCF7 breast, 16.9%; with HCT-116 colon, 20.2%. The growth in the assay with HCC-2998 colon was 99.8%; in the assay with KM12 colon, 89.7%.

Regarding `Cc1ccc(OCc2occc2C(=O)N2CCOCC2)cc1`, the growth is 93.1% with T-47D breast; 117% with BT-549 breast; 100% in the assay with MDA-MB-435 melanoma; 102% with SW-620 colon; 85.6% in the assay on MCF7 breast; 105% in the assay on HCT-116 colon. Moreover, the growth in the assay with HCC-2998 colon was 103%; in the assay on KM12 colon, 107%.

On to `CCOc1cccc(/C(N)=N/C(N)=N/c2nc3ccccc3s2)c1`, for which the growth in the assay on T-47D breast was 73.1%; in the assay on BT-549 breast, 102%; in the assay on MDA-MB-435 melanoma, 99.9%; in the assay with SW-620 colon it was 102%; in the assay on MCF7 breast, 72.6%; in the assay with HCT-116 colon, 72.3%. Besides, the growth with HCC-2998 colon is 111%; in the assay with KM12 colon, 46.4%.

Consider `CCNC(=O)Oc1ccc(/C(=C(/C)c2ccc(Cl)cc2)c2ccc(OCCN3CCCCCC3)cc2)cc1`, for which the growth with T-47D breast is 10.8%; with BT-549 breast, 77.5%; with MDA-MB-435 melanoma, 22.5%; in the assay with SW-620 colon, -74.5% (active); in the assay with MCF7 breast, -37.8% (active); in the assay with HCT-116 colon, -80% (active). The results for the growth with HCC-2998 colon and in the assay with KM12 colon were 26.1% and 12.7%, respectively.

Values taken from PubChem BioAssay (NCI).
